tim10-1 inh – inhibits growth of tim10-1 mutant yeast; actives 2.2% (n = 330,000); S. cerevisiae tim10-1 ts strain growth, BacTiter-Glo, 24 h; inhibition, % at 20 µM;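 active = inhibition of at least 40%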;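 also: mutant grown at 25 °C; 0% = DMSO wells with yeast and 100% = wells holding no yeast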
NALP3 yeast inh – NALP3 inhibition in yeast; actives 0.39% (n = 330,000); AID 2825; inhibition, % at 10 µM; Yeast reconstituted NLRP3/ASC/caspase-1, beta-gal luminescence, 24 h;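 active = inhibition of 50% or more; inactive = inhibition below 50%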;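 also: plate controls were induced DMSO wells for no effect and uninduced yeast grown without galactose for full effect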
Yeast superoxide – caloric restriction mimetics inhibiting age-related superoxide in yeast; S. cerevisiae aged cells, superoxide DHE fluorescence; active compounds read low; superoxide response (% of plate mean), % at 10 µM; actives 0.18% (n = 330,000); AID 2690;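 active = superoxide response under a set limit, about three screen SD below normal, cut at about 65% in these data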;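 also: yeast aged for seven days with compound at 30 °C before DHE staining; 100% = average MFI of all compound-treated wells on the plate with controls excluded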
tim23-1 inh – inhibits growth of tim23-1 mutant yeast | actives 1.3% (n = 330,000) | inhibition, % at 20 µM | S. cerevisiae tim23-1 growth, BacTiter-Glo luminescence, 24 h;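 active = growth inhibition of the mutant yeast at or above 50%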;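 also: temperature-sensitive mutant grown at 25 °C; plate controls were DMSO-treated mutant yeast for no effect and medium wells lacking yeast for full effect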
TIM10 inh – inhibits growth of TIM10 yeast strain. S. cerevisiae TIM10 strain growth, BacTiter-Glo luminescence, 24 h. inhibition, % at 10 µM. actives 1.4% (n = 330,000). AID 463195;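 active = inhibition of 40% or more at the single tested concentration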;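 also: wild-type TIM10 isogenic control strain grown at permissive 25 °C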
TIM10 conf – confirmation of TIM10 yeast growth inhibitors; S. cerevisiae tim10 strain growth, BacTiter-Glo luminescence, 24 h; shares compounds with TIM10 inh; actives 63% (n = 4,600); AID 463215; inhibition, % at 10 µM;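 active = inhibition of yeast growth at or above a set limit in either of two replicates at 10 µM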;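 also: this counterscreen used the strain with wild-type TIM10; 0% = yeast with DMSO and 100% = medium wells lacking yeast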
Numbers without * were called inactive. Shown are actives, neighbours in structure and some others; about 3.8% of the full set was active somewhere.

How did CC(=O)N1CCN(c2ccc(NC(=O)c3ccco3)cc2Cl)CC1 do in these assays?
tim10-1 inh: 0; NALP3 yeast inh: 22; Yeast superoxide: 99; tim23-1 inh: 3; TIM10 inh: -4

Results for CCc1n[nH]c(=S)n1/N=C/c1cc(Br)c(OC)cc1OC ?
tim10-1 inh: 32; NALP3 yeast inh: 12; Yeast superoxide: 105; tim23-1 inh: 28; TIM10 inh: 53*; TIM10 conf: -15

Results for COCCOC(=O)c1c(C)oc2ccc(NS(=O)(=O)c3cccs3)cc12 ?
tim10-1 inh: 30; NALP3 yeast inh: -4; Yeast superoxide: 95; tim23-1 inh: 10; TIM10 inh: 5

How did COc1ccc(-c2nc(SC)n(C(=O)c3ccco3)n2)cc1 do in these assays?
tim10-1 inh: 27; NALP3 yeast inh: 3; Yeast superoxide: 105; tim23-1 inh: 23; TIM10 inh: 42*; TIM10 conf: 18

What do the screens show for `CCCCCCCCNc1ccccc1S(=O)(=O)NCc1ccccc1`?
tim10-1 inh: 7; Yeast superoxide: 102; tim23-1 inh: 28; TIM10 inh: -21

What do the screens show for `Cc1ccc(C(=O)NC(=S)Nc2ccccc2N2CCCC2)cc1[N+](=O)[O-]`?
tim10-1 inh: 32; NALP3 yeast inh: 13; Yeast superoxide: 91; tim23-1 inh: 44; TIM10 inh: 43*; TIM10 conf: -39

What do the screens show for `CCc1cccc(C)c1NC(=S)N(Cc1cccnc1)Cc1ccco1`?
tim10-1 inh: 17; NALP3 yeast inh: -2; Yeast superoxide: 108; tim23-1 inh: 22; TIM10 inh: 12

What do the screens show for `O=C1/C(=C\c2cccnc2)CCc2ccccc21`?
tim10-1 inh: 40; NALP3 yeast inh: 11; Yeast superoxide: 95; tim23-1 inh: 40; TIM10 inh: 44*; TIM10 conf: 40*

What do the screens show for `CCCc1cc(C(=O)N2CCN(c3ccccc3C)CC2)cs1`?
tim10-1 inh: 32; NALP3 yeast inh: -49; Yeast superoxide: 92; tim23-1 inh: 34; TIM10 inh: 40*; TIM10 conf: 36*

How did O=C(COc1ccccc1)Nc1ccc(S(=O)(=O)N2CCCCCC2)cc1 do in these assays?
tim10-1 inh: 38; NALP3 yeast inh: 1; Yeast superoxide: 103; tim23-1 inh: 35; TIM10 inh: 71*; TIM10 conf: 60*

Results for CC1CCCCC1NC(=S)NC(=O)c1sc2ccccc2c1Cl (stereo unspecified) ?
tim10-1 inh: 5; NALP3 yeast inh: -6; Yeast superoxide: 103; tim23-1 inh: 6; TIM10 inh: 1

What do the screens show for `C=CCC(C(=O)NC(C)c1ccccc1)C(=O)NC(C)c1ccccc1` (stereo unspecified)?
tim10-1 inh: 28; NALP3 yeast inh: 30; Yeast superoxide: 97; tim23-1 inh: 11; TIM10 inh: 4

How did O=C(NC(=S)NCCC1=CCCCC1)c1cccnc1 do in these assays?
tim10-1 inh: 39; NALP3 yeast inh: -37; Yeast superoxide: 98; tim23-1 inh: 43; TIM10 inh: 54*; TIM10 conf: 48*

Results for COc1ccccc1CN1C(=O)[C@@H]2Cc3c([nH]c4ccccc34)C(C)(C)N2C1=O ?
tim10-1 inh: -8; NALP3 yeast inh: 24; Yeast superoxide: 115; tim23-1 inh: 6; TIM10 inh: 19

How did CN1CCCC2(CCCN(Cc3nc(Cc4cccc(C(F)(F)F)c4)no3)C2)C1 (stereo unspecified) do in these assays?
tim10-1 inh: 7; NALP3 yeast inh: 9; Yeast superoxide: 105; tim23-1 inh: 20; TIM10 inh: -1

How did CC1CN(C(=O)c2c(Br)cnn2C)CC(C)O1 (stereo unspecified) do in these assays?
tim10-1 inh: 1; NALP3 yeast inh: -5; Yeast superoxide: 85; tim23-1 inh: -4; TIM10 inh: -8

How did O=C(Cc1ccccc1)N/N=C/c1cc(Br)cc(Cl)c1O do in these assays?
tim10-1 inh: 39; NALP3 yeast inh: 24; Yeast superoxide: 102; tim23-1 inh: 38; TIM10 inh: 45*; TIM10 conf: 51*

How did Cc1ccc(C)c(NC(=O)C(c2ccccc2)N2CCOCC2)c1 (stereo unspecified) do in these assays?
tim10-1 inh: 23; NALP3 yeast inh: -6; Yeast superoxide: 144; tim23-1 inh: 12; TIM10 inh: 3

How did O=[N+]([O-])C(=C1Nc2ccccc2N1)/C(Cl)=C(/Cl)Br do in these assays?
tim10-1 inh: 26; NALP3 yeast inh: -8; Yeast superoxide: 94; tim23-1 inh: 37; TIM10 inh: 57*; TIM10 conf: 41*

Results for COc1ccccc1-n1c(SCC(=O)NC2CCS(=O)(=O)C2)nc2cc([N+](=O)[O-])ccc21 (stereo unspecified) ?
tim10-1 inh: 10; NALP3 yeast inh: 1; Yeast superoxide: 102; tim23-1 inh: 3; TIM10 inh: 7

How did COc1ccc(CNC(=S)N/N=C/c2ccc(OC)c(OC)c2)cc1 do in these assays?
tim10-1 inh: 20; NALP3 yeast inh: 16; Yeast superoxide: 89; tim23-1 inh: 7; TIM10 inh: 40*; TIM10 conf: 23

What do the screens show for `COc1ccc(NC(NC(=O)c2ccc(OC)cc2)C(Cl)(Cl)Cl)cc1` (stereo unspecified)?
tim10-1 inh: 33; NALP3 yeast inh: -2; Yeast superoxide: 99; tim23-1 inh: 35; TIM10 inh: 42*; TIM10 conf: 26*

Results for CC(C)(C)c1cc(NCc2ccccn2)n2ncc(-c3ccccc3)c2n1 ?
tim10-1 inh: 28; NALP3 yeast inh: 28; Yeast superoxide: 440; tim23-1 inh: 43; TIM10 inh: 52*; TIM10 conf: 42*

How did COc1ccc(NC(C)C(=O)Nc2cc(C(F)(F)F)ccc2N2CCOCC2)c(OC)c1 (stereo unspecified) do in these assays?
tim10-1 inh: 28; NALP3 yeast inh: 11; Yeast superoxide: 104; tim23-1 inh: 33; TIM10 inh: 41*; TIM10 conf: 15

Results for O=C(COc1ccccc1[N+](=O)[O-])Nc1ccc2c(c1)CCC2 ?
tim10-1 inh: 5; NALP3 yeast inh: 20; Yeast superoxide: 121; tim23-1 inh: 14; TIM10 inh: 0

How did Oc1ccc(-c2c(-c3ccsc3)sc3ccccc23)cc1 do in these assays?
tim10-1 inh: 30; NALP3 yeast inh: 8; Yeast superoxide: 91; tim23-1 inh: 41; TIM10 inh: 48*; TIM10 conf: 61*

Results for O=C1c2cccnc2C(=O)N1Cc1ccc(F)cc1S(=O)(=O)NCc1ccco1 ?
tim10-1 inh: 1; NALP3 yeast inh: 15; Yeast superoxide: 102; tim23-1 inh: -1; TIM10 inh: -8

How did O=S(=O)(Nc1cc(Cl)ccc1N1CCCCC1)c1cccs1 do in these assays?
tim10-1 inh: 37; NALP3 yeast inh: 0; Yeast superoxide: 104; tim23-1 inh: 33; TIM10 inh: 40*; TIM10 conf: 20

What do the screens show for `Cc1ccc(NC(=O)c2noc(C(C)C)c2[N+](=O)[O-])cc1`?
tim10-1 inh: 27; NALP3 yeast inh: 7; Yeast superoxide: 98; tim23-1 inh: 34; TIM10 inh: 28

Bioassay records from PubChem.
